{"source": "PubChem BioAssay (Tox21)", "note": "Results filed as inconclusive are left out. Where a call stands in place of a potency, no number is given. Calls of active or inactive are those of the source. Calls come from the whole dose curve; as a rule, active = well fitted cell-killing curve with a large enough effect in the repeat runs; inconclusive = weak or mixed curves, or effect the other way; inactive = no such curve, though single readings can be large or run the other way.", "data": [{"experiment": "qHTS assay to identify small molecule antagonists of the glucocorticoid receptor (GR) signaling pathway - cell viability counter screen (AID 720693); note: nearly all actives have a fitted effect of over 55% in size", "details": "GR-bla HeLa viability, CellTiter-Glo luminescence, 18 h, with 5 nM dexamethasone present; series mostly up to 58.5 µM", "description": "National Center for Advancing Translational Sciences [NCATS]\nNIH Chemical Genomics Center [NCGC]\nU.S. Environmental Protection Agency [EPA]\nNational Institutes of Environmental Health Sciences [NIEHS]\nNational Toxicology Program [NTP]\nU.S. Food and Drug Administration [FDA]\nThe Glucocorticoid receptor (GR) is one of the members of the nuclear receptor family of ligand-dependent transcription factors. GR plays a critical role in carbohydrate, protein and lipid metabolisms and programmed cell death. CellSensor GR-bla HeLa cell line (Invitrogen) contains a beta-lactamase reporter gene under the control of the glucocorticoid response element stably integrated into HeLa cells, a cervical cancer cell line that expresses glucocorticoid receptor. The activation of the reporter gene under culture conditions can be detected by fluorescence intensity. This cell line has been used to screen the Tox21 10K compound library and to identify the compounds that inhibit the GR signaling. The cytotoxicity of the Tox21 compound library against the GR-bla HeLa cell line was tested in parallel by measuring the cell viability using CellTiter-Glo assay in the same wells.\nTox21 Assay Protocol Summary:\nThe GR-bla HeLa cells were dispensed at 1500 cells/5 ul/well in 1536-well black wall/clear bottom plates using a Multidrop Combi (ThermoFisher Scientific, Waltham, MA) dispenser. After the assay plates were incubated at a 37 C/5% CO2 incubator for 4 hours, 23 nL of compounds dissolved in DMSO, positive controls or DMSO only was transferred to the assay plate by a pintool station (Kalypsys, San Diego, CA), followed by addition of 1 uL of dexamethasone (5 nM, final concentration in the well). The plates were incubated at 37 C for 18 hours. After 1 uL of LiveBLAzerTM B/G FRET substrate was added using a Flying Reagent Dispenser (Aurora Discovery, San Diego, CA), the plates were incubated at room temperature (RT) for 2 hours, and fluorescence intensity was measured by an Envision plate reader (PerkinElmer, Shelton, CT). After measurement of bla assay, 3 ul CellTiter-Glo (Promega, Madison, WI) was added to measure the cytotoxicity and the plates were then incubated at RT for 30 min. The luminescence was measured using a ViewLux (Perkin Elmer) plate reader.", "values": [{"smiles": "O=C(O)C(Br)CBr", "note": "(stereo not given)", "Potency": "inactive"}, {"smiles": "NC(=S)C(N)=S", "Potency": "inactive"}, {"smiles": "CNC(=O)Oc1ccccc1C1OCCO1", "Potency": "inactive"}, {"smiles": "CCN(Cc1ccc(Cl)nc1)/C(=C/[N+](=O)[O-])NC", "Potency": "inactive"}, {"smiles": "O=C1OC(=O)C2C1C1(Cl)C(Cl)=C(Cl)C2(Cl)C1(Cl)Cl", "note": "(stereo not given)", "Potency": "inactive"}, {"smiles": "COc1cc(OC)nc(Oc2cccc(Oc3nc(OC)cc(OC)n3)c2C(=O)O)n1", "Potency": "inactive"}, {"smiles": "Cc1coc2c1CCC(C)C2", "note": "(stereo not given)", "Potency": "inactive"}, {"smiles": "COC(=O)c1ccccc1S(=O)(=O)NC(=O)Nc1nc(C)cc(C)n1", "Potency": "inactive"}, {"smiles": "CCCCN(CCCCO)N=O", "Potency": "inactive"}, {"smiles": "ClC(Cl)(Cl)C(Cl)(Cl)Cl", "Potency": "inactive"}, {"smiles": "CN/C(=N\\[N+](=O)[O-])NCC1CCOC1", "note": "(stereo not given)", "Potency": "inactive"}, {"smiles": "C[N+](C)=CCl", "Potency": "inactive"}, {"smiles": "N#Cc1ccncc1", "Potency": "inactive"}, {"smiles": "Cc1nc(N)nc(N)n1", "Potency": "inactive"}, {"smiles": "COC(=O)COc1ccc(Cl)cc1Cl", "Potency": "inactive"}, {"smiles": "O=[N+]([O-])c1cccc2cccnc12", "Potency": "inactive"}, {"smiles": "NC1=NC(=O)C(c2ccccc2)O1", "note": "(stereo not given)", "Potency": "inactive"}, {"smiles": "C(CCOCC1CO1)COCC1CO1", "note": "(stereo not given)", "Potency": "inactive"}, {"smiles": "CSc1ccc(C(=O)C(C)(C)N2CCOCC2)cc1", "Potency": "inactive"}, {"smiles": "CNC(=O)Oc1cccc(C(C)C)c1", "Potency": "inactive"}, {"smiles": "O=[N+]([O-])c1ccc2c3c(cccc13)CC2", "Potency": "inactive"}, {"smiles": "CC(CCc1ccccc1)NC(C)C(O)c1ccc(O)cc1", "note": "(stereo not given)", "Potency": "inactive"}, {"smiles": "CN1C[C@@H](NS(=O)(=O)N(C)C)C[C@@H]2c3cccc4c3c(cn4C)C[C@H]21", "Potency": "inactive"}, {"smiles": "CC(C)NCC(O)c1ccc(N)c(C#N)c1", "note": "(stereo not given)", "Potency": "inactive"}, {"smiles": "CCN(CC)C(=O)[C@@H]1C=C2c3cccc4[nH]cc(c34)C[C@H]2N(C)C1", "Potency": "inactive"}, {"smiles": "CCOP(=O)(N=C1SCCS1)OCC", "Potency": "inactive"}, {"smiles": "CC(CC(C#N)(c1ccccc1)c1ccccc1)N(C)C", "note": "(stereo not given)", "Potency": "inactive"}, {"smiles": "CCC1(c2ccccc2)C(=O)N=C(O)NC1=O", "note": "(stereo not given)", "Potency": "inactive"}, {"smiles": "OC(c1ccccc1)(c1ccccc1)C1CCNCC1", "Potency": "inactive"}, {"smiles": "COC(=O)c1ccccc1S(=O)(=O)NC(=O)N(C)c1nc(C)nc(OC)n1", "Potency": "inactive"}, {"smiles": "O=C(Oc1ccc(Br)cc1)N1CCN2CCC1CC2", "Potency": "inactive"}, {"smiles": "CSc1nc(N=[N+]=[N-])nc(NC(C)C)n1", "Potency": "inactive"}, {"smiles": "CCN(CC)C(C)C(=O)c1ccccc1", "note": "(stereo not given)", "Potency": "inactive"}, {"smiles": "CCOC(=O)CP(=O)(OCC)OCC", "Potency": "inactive"}, {"smiles": "CCNc1nc(NC(C)C)nc(OC)n1", "Potency": "inactive"}, {"smiles": "Nc1cc2c3c(c1)C(c1ccccc1)=N[C@@H](NC(=O)c1cccnc1)C(=O)N3CC2", "Potency": "inactive"}, {"smiles": "Nc1cc(Cl)ccc1O", "Potency": "inactive"}, {"smiles": "CCOP(=S)(OCC)SCSP(=S)(OCC)OCC", "Potency": "inactive"}, {"smiles": "N#Cc1c(Cl)cccc1Cl", "Potency": "inactive"}, {"smiles": "OCCSCSCCO", "Potency": "inactive"}]}]}
